Assay results: paper PMC4336329 (PLoS ONE, 2015)
The whole screen tested about 310,000 compounds, of which about 14,000 (4.5%) showed an effect of 50% or more. The effect is printed as a negative number. Shown is part of a subset that was picked to be rich in strong results.

The molecules below were run against human ether-à-go-go-related gene (hERG) potassium channel (human, UniProt Q12809) (assay: primary screen, population patch clamp on CHO cells stably expressing hERG; higher = less effect of the substance).
Chain of human ether-à-go-go-related gene (hERG) potassium channel (Q12809 whole entry, looked up): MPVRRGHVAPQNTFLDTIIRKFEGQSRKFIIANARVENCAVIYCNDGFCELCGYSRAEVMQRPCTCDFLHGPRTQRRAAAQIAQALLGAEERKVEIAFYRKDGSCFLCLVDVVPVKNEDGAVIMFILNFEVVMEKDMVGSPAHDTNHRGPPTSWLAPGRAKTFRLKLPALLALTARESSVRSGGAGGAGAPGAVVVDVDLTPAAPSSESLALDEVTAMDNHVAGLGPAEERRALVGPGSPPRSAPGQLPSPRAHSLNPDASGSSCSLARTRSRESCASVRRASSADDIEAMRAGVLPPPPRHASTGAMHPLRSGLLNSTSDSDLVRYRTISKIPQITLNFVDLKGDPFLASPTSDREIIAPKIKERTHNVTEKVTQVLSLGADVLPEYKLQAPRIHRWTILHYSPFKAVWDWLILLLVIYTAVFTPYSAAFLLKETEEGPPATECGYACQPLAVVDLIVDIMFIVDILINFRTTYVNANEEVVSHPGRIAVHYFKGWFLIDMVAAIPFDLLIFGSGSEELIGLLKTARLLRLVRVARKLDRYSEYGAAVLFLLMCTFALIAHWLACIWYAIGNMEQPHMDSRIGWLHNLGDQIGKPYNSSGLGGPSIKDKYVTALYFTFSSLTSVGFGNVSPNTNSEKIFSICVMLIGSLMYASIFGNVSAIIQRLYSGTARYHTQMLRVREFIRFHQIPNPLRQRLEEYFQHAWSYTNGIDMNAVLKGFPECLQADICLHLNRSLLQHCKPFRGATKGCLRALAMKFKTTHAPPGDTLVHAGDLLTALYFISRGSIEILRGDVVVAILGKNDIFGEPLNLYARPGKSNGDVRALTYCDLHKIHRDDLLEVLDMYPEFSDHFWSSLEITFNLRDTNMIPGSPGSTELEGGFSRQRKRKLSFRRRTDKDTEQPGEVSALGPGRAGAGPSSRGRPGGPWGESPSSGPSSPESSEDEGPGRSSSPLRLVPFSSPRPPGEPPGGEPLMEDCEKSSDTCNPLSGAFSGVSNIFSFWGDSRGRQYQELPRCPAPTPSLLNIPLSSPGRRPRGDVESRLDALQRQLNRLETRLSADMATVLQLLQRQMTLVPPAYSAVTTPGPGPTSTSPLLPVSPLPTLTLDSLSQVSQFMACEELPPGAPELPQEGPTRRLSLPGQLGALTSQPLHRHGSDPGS
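Note: peak tail current of the secondary pulse compared with the same well before compound.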

SMILES	hERG current change (%, negative = inhibition) at 10uM
Cc1cc(Br)ccc1OCCCCNCCO.O=C(O)C(=O)O	-28.1%
COc1ccc(OCCOCCN2CCN(C)CC2)cc1.O=C(O)C(=O)O	-6.29%
Cc1ccccc1NS(=O)(=O)c1ccc2[nH]cc(C(=O)NCCCN3CCOCC3)c(=O)c2c1	14.5%
O=C(OCC(=O)N1CCCc2ccccc21)c1cccc(C(F)(F)F)c1	-6.7%
CC1CCCCN1C(=S)Nc1ccc2nc3n(c(=O)c2c1)CCCCC3 (stereo not drawn)	-59%
CCN(CC)C(=O)Cn1cnc2sc(C(=O)Nc3cc(OC)c(OC)c(OC)c3)c(C)c2c1=O	14.5%
OCCC1CN(Cc2cccn2-c2cccnc2)CCN1Cc1ccc(F)cc1 (stereo not drawn)	-56.9%
O=C(NCCc1ccccc1)c1ccc(CS(=O)Cc2cccc(Cl)c2)o1 (stereo not drawn)	-6.23%
Cc1c(C(=O)N2CCC(N3CCSCC3)CC2)oc2c(F)cccc12	-34.9%
O=C(COc1ccc2c3c(c(=O)oc2c1)CCC3)NCC(O)c1ccccc1 (stereo not drawn)	11.5%
COC(=O)c1ccc(OC(C)C(=O)c2ccc(C)cc2)cc1 (stereo not drawn)	-21.5%
O=S(=O)(Nc1nc2c(s1)CCCC2)c1ccc(F)cc1	-21.1%
CC(C)C(NC(=O)C1CCCCC1)C(=O)Nc1ccc2c(c1)OCCO2 (stereo not drawn)	-1.07%
O=C(NCC1CC1)C1CCCN(S(=O)(=O)c2ccc(-n3cnnn3)cc2)C1 (stereo not drawn)	-63.7%
Cc1nc(N2CCN(Cc3ccc(Cl)cc3)CC2)c2oc3ccccc3c2n1	-19.3%
C/C(=N\OCC(=O)OC(C)C(=O)Nc1ccc(C(N)=O)cc1)c1ccc2c(c1)OCO2 (stereo not drawn)	9.34%
COc1ccc(C2=NN(C(=O)CSc3nnnn3C)C(c3ccco3)C2)cc1 (stereo not drawn)	3.05%
CCOC(=O)N1CCN(C(=O)C2CCCN(c3ncnc4c3nc3n4CCCCC3)C2)CC1 (stereo not drawn)	-22.9%
O=c1c2c3nc4ccccc4nc3n(CC3CCCO3)c2ncn1CCc1ccccc1 (stereo not drawn)	-5.67%
Cl.OC(CNCC1COc2ccccc2O1)COc1ccc(Cl)cc1 (stereo not drawn)	-56.2%
COc1cc(/C=N/NC(=O)CCN2CCN(c3ccccc3)CC2)cc(OC)c1OC	-22.2%
COc1ccc(Cl)cc1NC(=O)CN(C(=O)c1ccco1)C1CCCCC1	-2.36%
S=C(Nc1ccccc1)N1CCN(Cc2ccccc2)CC1	-4.13%
COCCOC(=O)c1cc(C(=O)c2cc(F)ccc2O)coc1=N	9.29%
